For 4 molecules, AC50 results are on record in PubChem BioAssay AID2284351 (EPA ToxCast).

Structures are written as SMILES. Calls of active or inactive are those of the source. The calls were made as follows: active = hit-call score of the fitted dose curve at least 0.9, where 1 is the maximum; inactive = score below 0.9.

Chain of Peroxisome proliferator-activated receptor gamma (Homo sapiens) (P37231 whole entry, looked up): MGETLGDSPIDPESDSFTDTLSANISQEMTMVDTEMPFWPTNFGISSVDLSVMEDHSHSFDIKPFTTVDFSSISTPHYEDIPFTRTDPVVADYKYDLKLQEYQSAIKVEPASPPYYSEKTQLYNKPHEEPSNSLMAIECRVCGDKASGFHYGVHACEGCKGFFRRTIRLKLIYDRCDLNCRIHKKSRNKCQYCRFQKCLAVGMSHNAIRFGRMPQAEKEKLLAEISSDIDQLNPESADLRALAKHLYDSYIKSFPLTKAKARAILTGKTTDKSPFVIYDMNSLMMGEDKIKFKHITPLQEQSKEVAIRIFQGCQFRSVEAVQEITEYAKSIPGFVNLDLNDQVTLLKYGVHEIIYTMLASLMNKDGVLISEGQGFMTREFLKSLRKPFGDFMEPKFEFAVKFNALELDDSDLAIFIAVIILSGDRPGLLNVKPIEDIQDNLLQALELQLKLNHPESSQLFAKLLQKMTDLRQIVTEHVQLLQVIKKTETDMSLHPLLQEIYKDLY

The assay concerns the target Peroxisome proliferator-activated receptor gamma (Homo sapiens) (UniProt P37231). Briefly: ATG_hPPARg_EcoTox2: Attagene TRANS-FACTORIAL EcoTox-2 HepG2 Assay for human Peroxisome Proliferator-activated Receptor gamma (PPARg). Here is the method: ATG_EcoTox2 is a cell-based, multiplexed assay created by modifying the existing Attagene TRANS-FACTORIAL system to include a panel of nuclear receptors from some or all the following species: human (Homo sapiens), african clawed frog (Xenopus laevis), rainbow trout (Oncorhynchus mykiss), japanese medaka (Oryzias latipes), and zebrafish (Danio rerio). The ECOTOX2-FACTORIAL format uses HepG2, a human liver cell line, with measurements taken at 24 hours after chemical dosing in a 24-well plate. ATG_hPPARg_EcoTox2 is one of 29 assay components calculated in the ATG_EcoTox2 assay. It is designed to make measurements of mRNA induction, a form of inducible reporter, as detected with fluorescence intensity signals by Reverse transcription polymerase chain reaction (RT-PCR) and Capillary electrophoresis technology.The assay endpoint ATG_hPPARg_EcoTox2 was analyzed in the positive analysis fitting direction relative to DMSO as the negative control and baseline of activity. Using a type of inducible reporter, measures of mRNA for gain-of-signal activity can be used to understand the reporter gene at the transcription factor-level as they relate to the gene PPARg. Furthermore, this assay endpoint can be referred to as a primary readout, because this assay has produced multiple assay endpoints where this one serves a reporter gene function. To generalize the intended target to other relatable targets, this assay endpoint is annotated to the nuclear receptor intended target family, where the subfamily is non-steroidal.
Human liver HepG2 cells are transiently transfected with multiple reporter transcription units (MRTUs) in 6-well plates using FuGene 6 reagent (Roche; 3 ml FuGene/1 mg DNA). The MRTU constructs are regulated by a cis-regulating element (promoter). Each RTU expresses a GAL4-UAS that regulates the transcription of a nearby target reporter gene sequence. A major difference between the CIS and TRANS system is that in CIS activities of endogenous TFs are measured, whereas the TRANS assay evaluates changes in activities of exogenous, chimeric NR-Gal4 proteins. […] At the end of 24 hour incubation, total RNA was isolated using TriZol reagent (Invitrogen). The isolated RNA is then reverse-transcribed using oligo(dT) primer and Mo-MLV reverse transcriptase (Invitrogen) with DNAse I (Ambion) treatment for 30 min. The one-tenth of the produced cDNA was amplified by PCR using Taq DNA polymerase (Invitrogen) and two reporter sequence-specific primers. […] The fragments were purified using Qiaquick PCR columns (Qiagen), analyzed on an ABI 3130xL genetic analyzer (Applied Biosystems) with peak positions identified by using a set of X-rhodamine (ROX)-labeled MapMarker1000 molecular weight standards (BioVentures). […]
A word on the AC50: it is the concentration giving half of the maximal activity seen. Regarding `CCCCOCN(C(=O)CCl)c1c(CC)cccc1CC`, the AC50 is 1.53 µM (active).

`O=S(=O)(O)C(F)(F)C(F)(F)C(F)(F)C(F)(F)C(F)(F)C(F)(F)F`: the half-maximal activity concentration (AC50) is 42.7 µM (active).

As to `O=P(Oc1ccccc1)(Oc1ccccc1)Oc1ccccc1`, the AC50 was 5.76 µM (active).

With `[Cl][Sn]([c]1ccccc1)([c]1ccccc1)[c]1ccccc1`, the AC50 was 0.0461 µM (active).
